Assay results reported in PubChem BioAssay.
Values joined by “and” are separate entries in the source; they are usually repeats but may differ in a detail not shown here. Identical values can stand only once. The source holds several records for some structures; these can differ, active in one and inactive in another. Active and inactive are the calls of the source.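 The calls were made as follows, unless noted: active = thallium flux through the channel raised or lowered by more than 3 SD from vehicle-only wells, actives on both sides; inactive = the rest.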

Tests used:
[1] = Wnt pathway potentiators raising nuclear beta-catenin – imaging, WNT3A-conditioned medium, mouse C2C12, NPC library, primary screen (AID 1117326; in the data active = nuclear beta-catenin stimulation mostly above about 4.2%, no sharp cut-off; inactive = mostly below about 10%); conditions: stronger effect = higher value
[2] = stimulators of insulin release from INS-1E, primary screen, cell-based, 5 mM glucose, NPC library (AID 1117329;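 active = compound raises insulin release from rat beta cells at 5 mM glucose, no numeric limit stated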); conditions: rat INS-1E insulin secretion, at 10 µM, stronger effect = higher value
[3] = growth inhibition of GSK3B-pretreated HCT116 cells – cell-based, CellTiter-Glo, 0.2 to 20 µM (AID 1117336;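 active = compounds lowering colon cancer cell viability after pretreatment blocking the GSK3B kinase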); conditions: HCT116 viability after GSK3B inhibitor, at 20 µM, stronger effect = higher value
[4] = inhibition of endothelial tube formation, primary screen, imaging, VEGF stimulated, CD31 staining, tube area, NPC library (AID 1117340;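 active = compound that reduces growth-factor-driven endothelial tube area in a mixed cell culture, no cutoff stated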); conditions: VEGF-stimulated ADSC/ECFC co-culture, at 10 µM, stronger effect = higher value
[5] = GLP1 release stimulators, primary, NCI-H716, NPC library (AID 1117341;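 active = compound raises GLP1 secretion from the human gut endocrine cells, with no numeric limit stated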); conditions: NCI-H716 cells, at 10 µM, stronger effect = higher value
[6] = HCT116 colon cancer cell growth inhibition, primary screen, CellTiter-Glo luminescence, NPC library (AID 1117342;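 active = compounds that lower survival of HCT116 colon cancer cells in the luminescence readout, no numeric limit stated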); conditions: at 20 µM (top of the series)
[7] = reduced SW480 viability measured with CellTiter-Glo, NPC library, primary (AID 1117343;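 active = compounds that lower viability of the colon cancer cells in the luminescence readout, with no numeric limit stated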); conditions: CellTiter-Glo luminescence; at 20 µM (top of the series)
[8] = NPC library primary testing for decreased DLD-1 cell viability via CellTiter-Glo (AID 1117346;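 active = compounds that lower survival of DLD-1 colon cancer cells in the luminescence readout, no cutoff given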); conditions: DLD-1 viability, CellTiter-Glo luminescence; at 20 µM (top of the series)
[9] = target: 6-phosphogluconate dehydrogenase, decarboxylating (Homo sapiens) (UniProt P52209); assay: inhibition of human phosphogluconate dehydrogenase – biochemical, recombinant enzyme, NADPH absorbance, primary screen (AID 1159550;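 active = at least 20% inhibition of 6-phosphogluconate dehydrogenase activity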); conditions: recombinant 6PGD, NADPH absorbance 341 nm; at 10 µM; stronger effect = higher value
Chain of 6-phosphogluconate dehydrogenase, decarboxylating (Homo sapiens) (P52209 whole entry, looked up): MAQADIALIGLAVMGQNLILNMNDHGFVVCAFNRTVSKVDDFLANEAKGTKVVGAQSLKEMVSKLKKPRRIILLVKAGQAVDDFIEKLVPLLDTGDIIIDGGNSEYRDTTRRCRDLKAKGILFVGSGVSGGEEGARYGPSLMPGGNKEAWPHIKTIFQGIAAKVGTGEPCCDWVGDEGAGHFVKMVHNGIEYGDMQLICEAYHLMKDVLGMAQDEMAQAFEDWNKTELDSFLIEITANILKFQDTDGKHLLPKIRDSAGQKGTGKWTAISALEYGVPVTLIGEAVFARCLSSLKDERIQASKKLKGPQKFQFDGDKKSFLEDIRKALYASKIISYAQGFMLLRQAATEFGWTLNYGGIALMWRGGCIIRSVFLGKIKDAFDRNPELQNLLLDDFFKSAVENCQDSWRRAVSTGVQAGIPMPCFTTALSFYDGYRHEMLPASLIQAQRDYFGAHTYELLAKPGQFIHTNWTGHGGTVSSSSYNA

[10] = viability loss with induced miR-34 in A549 – imaging, A549 dox-inducible miR-34, nuclei and caspase counts, primary screen (AID 1347080;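 active = compounds whose cell count with miR-34 switched on is under 0.7 times the count with it off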); conditions: A549 miR-34 inducible, Hoechst nuclei count, 48 h
[11] = MELAS cybrid and Rieske KO viability enhancers – cell-based, MELAS cybrids, Rieske KO mouse fibroblasts, CellTiter-Glo, primary screen (AID 1508586;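 active = mean z-score across replicates of 1.96 or higher in either the MELAS or the Rieske mutant cell line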;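 also: z relative to plate mean and SD of compound and empty wells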); conditions: low glucose
[12] = target: NAD(+) hydrolase SARM1 (Homo sapiens) (UniProt Q6SZW1); assay: blocking NAD cleavage by SARM1 SAM-TIR – cell lysate, NAD-Glo luminescence (AID 1508614;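 active = compound whose remaining NAD level is above about 45 nM, limit read from the data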;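 also: higher remaining NAD means stronger inhibition of SARM1 NADase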); conditions: SAM-TIR HEK293T lysate NADase, at 1 µM, stronger effect = higher value
Chain of NAD(+) hydrolase SARM1 (Homo sapiens) (Q6SZW1 whole entry, looked up, the tested form may be a part): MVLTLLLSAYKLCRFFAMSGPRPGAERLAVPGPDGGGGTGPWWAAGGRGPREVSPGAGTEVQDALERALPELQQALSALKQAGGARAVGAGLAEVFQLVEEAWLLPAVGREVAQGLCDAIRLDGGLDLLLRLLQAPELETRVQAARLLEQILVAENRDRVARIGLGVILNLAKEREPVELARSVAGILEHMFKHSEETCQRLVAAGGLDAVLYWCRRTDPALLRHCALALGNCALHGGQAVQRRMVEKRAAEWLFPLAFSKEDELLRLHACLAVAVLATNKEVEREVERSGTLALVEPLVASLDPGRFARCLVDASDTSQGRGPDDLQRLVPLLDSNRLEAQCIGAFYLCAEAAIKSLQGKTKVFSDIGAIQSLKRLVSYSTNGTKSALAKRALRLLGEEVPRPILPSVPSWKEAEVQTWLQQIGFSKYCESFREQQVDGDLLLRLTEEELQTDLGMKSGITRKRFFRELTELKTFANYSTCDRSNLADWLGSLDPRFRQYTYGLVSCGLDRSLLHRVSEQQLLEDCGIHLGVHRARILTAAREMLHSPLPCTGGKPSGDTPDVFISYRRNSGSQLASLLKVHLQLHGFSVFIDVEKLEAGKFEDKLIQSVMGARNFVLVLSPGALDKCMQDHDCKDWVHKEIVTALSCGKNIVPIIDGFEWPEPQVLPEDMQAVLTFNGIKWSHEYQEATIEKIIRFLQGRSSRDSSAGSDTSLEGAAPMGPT

[13] = target: Mitogen-activated protein kinase 7 (Homo sapiens) (UniProt Q13164); assay: Gal4-ERK5 driven luciferase induction – cell-based, HTS, primary screen (AID 1508626;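 active = luciferase signal above three times the same-plate solvent-only control wells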;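 also: luciferase driven by Gal4-ERK5 fusion binding five Gal4 sites before minimal TATA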); conditions: HeLa Gal4-ERK5 transactivation, 18 h, at 5 µM, stronger effect = higher value
Chain of Mitogen-activated protein kinase 7 (Homo sapiens) (Q13164 whole entry, looked up, the tested form may be a part): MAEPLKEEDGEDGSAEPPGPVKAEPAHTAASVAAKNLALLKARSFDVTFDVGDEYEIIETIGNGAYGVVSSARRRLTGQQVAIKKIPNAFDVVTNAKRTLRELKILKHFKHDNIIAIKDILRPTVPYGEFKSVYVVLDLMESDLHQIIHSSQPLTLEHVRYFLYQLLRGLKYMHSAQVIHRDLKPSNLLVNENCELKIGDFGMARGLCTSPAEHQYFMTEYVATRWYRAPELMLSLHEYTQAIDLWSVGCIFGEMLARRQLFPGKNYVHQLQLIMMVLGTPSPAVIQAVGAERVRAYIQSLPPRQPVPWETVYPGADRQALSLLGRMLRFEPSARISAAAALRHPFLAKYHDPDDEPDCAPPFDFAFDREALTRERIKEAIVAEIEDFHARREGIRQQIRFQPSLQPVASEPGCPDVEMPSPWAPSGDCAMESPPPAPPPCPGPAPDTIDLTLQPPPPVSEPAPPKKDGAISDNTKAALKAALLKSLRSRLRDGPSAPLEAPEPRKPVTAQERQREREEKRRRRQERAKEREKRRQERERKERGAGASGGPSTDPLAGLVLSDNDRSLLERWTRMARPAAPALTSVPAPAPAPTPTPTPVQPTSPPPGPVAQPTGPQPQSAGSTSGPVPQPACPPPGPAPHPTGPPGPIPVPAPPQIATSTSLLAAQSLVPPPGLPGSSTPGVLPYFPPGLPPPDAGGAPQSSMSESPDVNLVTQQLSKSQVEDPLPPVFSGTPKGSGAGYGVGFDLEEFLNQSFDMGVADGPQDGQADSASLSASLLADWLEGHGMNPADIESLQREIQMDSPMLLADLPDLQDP

F380Y = assay: BK channel mutant inhibitors and activators – cell-based, U2OS BacMam, thallium flux, beta subunits, selectivity assay, profiling panel (AID 1259406); conditions: U2OS BacMam BK variants, at 30 µM;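 also: initial slope of Thallos dye fluorescence rise after thallium is added; log ratio against the mean of 0.3% DMSO vehicle wells on the same plate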
F380Y/beta2Delta = assay: as above; conditions: U2OS BacMam BK variants, at 30 µM
[14] = target: Calcium-activated potassium channel subunit alpha-1 (Homo sapiens) + Leucine-rich repeat-containing protein 26 (Homo sapiens) (UniProt Q12791+Q2I0M4); assay: as above; conditions: U2OS BacMam BK variants, F380Y/Slo1WT/gamma1, at 30 µM
Chain of Calcium-activated potassium channel subunit alpha-1 (Homo sapiens) + Leucine-rich repeat-containing protein 26 (Homo sapiens) (Q2I0M4 whole entry, looked up, one chain of several): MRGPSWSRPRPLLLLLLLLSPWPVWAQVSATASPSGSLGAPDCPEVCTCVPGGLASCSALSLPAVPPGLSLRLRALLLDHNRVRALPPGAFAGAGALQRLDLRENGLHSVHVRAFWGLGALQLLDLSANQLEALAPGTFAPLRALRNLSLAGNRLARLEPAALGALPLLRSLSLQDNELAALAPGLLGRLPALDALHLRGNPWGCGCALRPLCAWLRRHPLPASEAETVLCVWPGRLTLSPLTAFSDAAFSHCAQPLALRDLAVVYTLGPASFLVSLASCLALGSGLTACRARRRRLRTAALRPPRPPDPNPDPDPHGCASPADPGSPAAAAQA

R275C = assay: as above; conditions: U2OS BacMam BK variants, at 30 µM
R275C/beta1 = assay: as above; conditions: U2OS BacMam BK variants, at 30 µM
R275C/beta2Delta = assay: as above; conditions: U2OS BacMam BK variants, at 30 µM
[15] = EMT-state selective cytotoxicity in co-culture – imaging, PC-3E GFP, TEM4-18 mCherry, primary screen (AID 1345086;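 active = compounds killing one labelled cell type while sparing the other, by normalised counts and ratio limits, not self-fluorescent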;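 as to all read-outs here: cells exposed to compound for 72 h before imaging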;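 as to red/green cell ratio (normalised): normalised mesenchymal count divided by normalised epithelial count so high means epithelial killing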); conditions: PC-3E GFP / TEM4-18 mCherry co-culture, imaging cell counts, at 1 µM; for red/green cell ratio (normalised): actives lie on both sides, counts scaled to control wells, 1 = unselective
[16] = stronger effect = lower value, cell number ratio, induced over uninduced
[17] = measured here: relative caspase fold change +Dox/-Dox
[18] = measured here: total cells with miR-34 induction, stronger effect = lower value
[19] = measured here: total cells without miR-34 induction
[20] = MELAS cybrid survival, CellTiter-Glo 48 h, stronger effect = higher value
[21] = Rieske KO mouse fibroblast survival, CellTiter-Glo 72 h
[22] = measured here: epithelial PC-3E GFP cell survival
[23] = measured here: mesenchymal TEM4-18 mCherry cell survival

CC1(C)O[C@@H]2C[C@H]3[C@@H]4C[C@H](F)C5=CC(=O)C=C[C@]5(C)[C@H]4[C@@H](O)C[C@]3(C)[C@]2(C(=O)CO)O1
0.665: z-score [11, 21]
1.6%: nuclear beta-catenin stimulation ([1]; stimulation, at 2 µM)
7800 and 6650: cell count [10, 19]
1.38 and 0.877: fold change [10, 17]
7820 and 5180: cell count [10, 18]
inactive: nuclear beta-catenin stimulation ([1]; at 10 µM) -0.2% | insulin secretion stimulation [2] 1.6% | viability decrease [3] -31.1% | tube area decrease [4] -14.6% | GLP1 secretion stimulation [5] -0.5% | inhibition of viability [6] -1.83% | viability decrease (inhibition) [7] 15% | viability decrease (inhibition) [8] -3.1% | inhibition [9] -16.5% | fold change [10, 16] 1 and 0.779 | z-score [11, 20] -0.397 | remaining NAD [12] 10 nM | log fold change Tl+ flux (F380Y) 0.00732 | log fold change Tl+ flux (F380Y/beta2Delta) -0.0212 | log fold change Tl+ flux [14] -0.0123 | log fold change Tl+ flux (R275C) 0.00271 | log fold change Tl+ flux (R275C/beta1) -0.0113 | log fold change Tl+ flux (R275C/beta2Delta) -0.0208
active: luciferase signal [13] 344 AU

CCN(CC)CC(=O)Nc1c(C)cccc1C
-0.148 and 0.143 and 0.303: z-score [11, 21]
1.01: normalised cell number [15, 22]
0.8%: nuclear beta-catenin stimulation ([1]; stimulation, at 2 µM)
inactive: nuclear beta-catenin stimulation ([1]; at 10 µM) -0.4% | insulin secretion stimulation [2] -1.4% | viability decrease [3] -9.9% | tube area decrease [4] 9.2% | GLP1 secretion stimulation [5] 0.9% | inhibition of viability [6] -5.2% | viability decrease (inhibition) [7] -0.2% | viability decrease (inhibition) [8] 0.45% | inhibition [9] -1.54% | red/green cell ratio (normalised) [15] 1.11 | z-score [11, 20] -0.329 and 0.222 and 0.215 | remaining NAD [12] 10 nM | luciferase signal [13] 48 AU | log fold change Tl+ flux (F380Y) 0.00448 | log fold change Tl+ flux (F380Y/beta2Delta) -0.0588 | log fold change Tl+ flux [14] 0.0193 | log fold change Tl+ flux (R275C) -0.00245 | log fold change Tl+ flux (R275C/beta1) -0.022 | log fold change Tl+ flux (R275C/beta2Delta) 0.00392
1.12: normalised cell number [15, 23]

CC[C@]1(O)C[C@@H]2CN(CCc3c([nH]c4ccccc34)[C@@](C(=O)OC)(c3cc4c(cc3OC)N(C)[C@H]3[C@@](O)(C(=O)OC)[C@H](OC(C)=O)[C@]5(CC)C=CCN6CC[C@]43[C@@H]65)C2)C1
738: cell count [10, 19]
49.7% and 61.6%: nuclear beta-catenin stimulation ([1]; stimulation, at 2 µM)
794: cell count [10, 18]
0.797: fold change [10, 17]
active: nuclear beta-catenin stimulation ([1]; at 10 µM) 78.2% and 46.4% | viability decrease [3] 84.6% and 97.7% | tube area decrease [4] 108% and 104% | inhibition of viability [6] 79.8% and 74.2% | viability decrease (inhibition) [7] 89.7% and 76.2% | viability decrease (inhibition) [8] 84.7% and 75.3%
inactive: insulin secretion stimulation [2] 5.8% and 3.65% | GLP1 secretion stimulation [5] -1.3% and 5.9% | fold change [10, 16] 1.08 | remaining NAD [12] 10 nM | luciferase signal [13] 72 AU

CNCCCC12CCC(c3ccccc31)c1ccccc12
0.98: normalised cell number [15, 23]
1.11: normalised cell number [15, 22]
-0.1%: nuclear beta-catenin stimulation ([1]; stimulation, at 2 µM)
active: viability decrease [3] 55.6% | inhibition of viability [6] 87.4% | viability decrease (inhibition) [7] 121% | viability decrease (inhibition) [8] 68.3% | log fold change Tl+ flux (F380Y/beta2Delta) 0.203 | log fold change Tl+ flux (R275C/beta1) 0.285 | log fold change Tl+ flux (R275C/beta2Delta) 0.217
inactive: nuclear beta-catenin stimulation ([1]; at 10 µM) 1.9% | insulin secretion stimulation [2] 12.2% | tube area decrease [4] 12.2% | GLP1 secretion stimulation [5] 4.8% | inhibition [9] 8.09% | red/green cell ratio (normalised) [15] 0.89 | z-score [11, 20] -0.365 and 0.126 and 0.618 | remaining NAD [12] 10 nM | luciferase signal [13] 48 AU | log fold change Tl+ flux (F380Y) 0.104 | log fold change Tl+ flux [14] 0.0351 | log fold change Tl+ flux (R275C) 0.0254
0.802 and 0.382 and 0.29: z-score [11, 21]

Cc1c(OCC(F)(F)F)ccnc1CS(=O)c1nc2ccccc2[nH]1 (stereo not drawn)
0.7 and 1.26: normalised cell number [15, 22]
active: inhibition of viability [6] 54.6%
2.1%: nuclear beta-catenin stimulation ([1]; stimulation, at 2 µM)
0.95 and 1.36: normalised cell number [15, 23]
inactive: nuclear beta-catenin stimulation ([1]; at 10 µM) 5.4% | insulin secretion stimulation [2] 0.9% | viability decrease [3] 27.8% | tube area decrease [4] 32.8% | GLP1 secretion stimulation [5] -1.8% | viability decrease (inhibition) [7] 13.2% | viability decrease (inhibition) [8] -8.8% | inhibition [9] -1.09% | red/green cell ratio (normalised) [15] 1.36 and 1.09 | remaining NAD [12] 10 nM | luciferase signal [13] 60 AU
-0.355 (inactive) and 2.16 (active): z-score [11, 20]
0.886 and 0.276: z-score [11, 21]

COc1ccc2c(c1)c(CC(=O)O)c(C)n2C(=O)c1ccc(Cl)cc1
inactive: nuclear beta-catenin stimulation ([1]; at 10 µM) 0.6% | insulin secretion stimulation [2] -1% | viability decrease [3] -52.1% | tube area decrease [4] -10.5% | GLP1 secretion stimulation [5] 1.6% | inhibition of viability [6] 0.43% | viability decrease (inhibition) [7] 10.6% | viability decrease (inhibition) [8] 3.4% | inhibition [9] -5.45% | red/green cell ratio (normalised) [15] 1.02 | z-score [11, 20] -0.268 and 0.659 and 0.23 | remaining NAD [12] 10 nM | luciferase signal [13] 36 AU | log fold change Tl+ flux (F380Y) 0.0847 | log fold change Tl+ flux [14] 0.0683 | log fold change Tl+ flux (R275C) 0.074
active: log fold change Tl+ flux (F380Y/beta2Delta) 0.11 | log fold change Tl+ flux (R275C/beta1) 0.196 | log fold change Tl+ flux (R275C/beta2Delta) 0.128
0.93: normalised cell number [15, 23]
1%: nuclear beta-catenin stimulation ([1]; stimulation, at 2 µM)
-0.036 and -0.235 and -0.118: z-score [11, 21]
0.91: normalised cell number [15, 22]

CCCN1C[C@H](CSC)C[C@@H]2c3cccc4[nH]cc(c34)C[C@H]21
0.91: normalised cell number [15, 22]
-1.1%: nuclear beta-catenin stimulation ([1]; stimulation, at 2 µM)
1.25: normalised cell number [15, 23]
-0.203 and -0.419: z-score [11, 21]
inactive: nuclear beta-catenin stimulation ([1]; at 10 µM) 0.2% | insulin secretion stimulation [2] 3.5% | viability decrease [3] 20.2% | tube area decrease [4] -5.3% | GLP1 secretion stimulation [5] 5.1% | inhibition of viability [6] 45.7% | viability decrease (inhibition) [7] -2.1% | viability decrease (inhibition) [8] 7.8% | inhibition [9] 0.728% | red/green cell ratio (normalised) [15] 1.38 | z-score [11, 20] 0.448 and 0.276 | remaining NAD [12] 10 nM | luciferase signal [13] 40 AU | log fold change Tl+ flux (F380Y) -0.0179 | log fold change Tl+ flux (F380Y/beta2Delta) 0.0229 | log fold change Tl+ flux [14] -0.0185 | log fold change Tl+ flux (R275C) -0.00135 | log fold change Tl+ flux (R275C/beta1) -0.0389 | log fold change Tl+ flux (R275C/beta2Delta) -0.00636
